Source: PubChem BioAssay AID504913 (The Scripps Research Institute Molecular Screening Center, 2011)
The other results are listed elsewhere or left out. Values without a mark were called inactive. Rule as the data show it: active = activation above about 18%; inactive = the rest.

Assay: activation of mu-delta opioid heterodimer signal – cell-based, luminescence, counter-screen for HTR5A agonist project (AID 504913)
Settings: U2OS counter-screen cells, complementation luminescence, 3 h; at 9.3 µM; hits give high values
Work on `O=C(OC12CC3CC(CC(C3)C1)C2)c1ccc(NCc2cc(O)ccc2O)cc1` yielded an activation of 8.31%. In the case of `CNC(=S)N/N=C/c1ccc(OCc2ccccc2)c(Br)c1`, the activation is reported as -1.02%. For `COc1ccc(/C=C(\C#N)c2c[nH]c3ccccc23)cc1`, the activation was 6.75%. With `CNc1nnc(-c2ccco2)s1` the activation was 4.29%. With `Cc1c(C(=O)OCC(=O)N(CCC#N)c2ccccc2)oc2c1ccc1ccccc12` the activation was 1.04%. `COC(=O)c1cc(S(=O)(=O)N2CCN(c3cc(C)ccc3C)CC2)c[nH]1` gave an activation of 0.96%. With `CC(=O)N1CCN(c2ccccc2NC(=S)NC(=O)c2cc3ccccc3o2)CC1` the activation was 0.56%. Work on `O=C(CC1Nc2ccccc2NC1=O)Nc1ccccc1` (centres undefined) yielded an activation of 2.23%. Work on `COC(=O)c1cc(C(=O)OCC(=O)Nc2cc(C)on2)cc([N+](=O)[O-])c1` yielded an activation of 1.24%.
